Source: PubChem BioAssay (NCATS)
Results filed as inconclusive are left out. The source made the active and inactive calls. The call rests on the fitted dose curve; in most records, active means well fitted curve in the direction sought with a large enough effect; inconclusive means small, poorly fitted or top-dose-only effect, or another doubt; inactive means no such curve, though single readings can be large; an effect the other way counts as inactive or inconclusive.

Assays:
CRL-7250 = normal cell line; assay: Cytotoxic Profiling of Annotated Libraries Using Quantitative High-Throughput Screening (AID 1296008); conditions: Five cell lines viability, CellTiter-Glo ATP luminescence, 48-72 h; max response: stronger effect = lower value; further: nearly all actives have a fitted effect of over 60% in size; on max response: on the % scale 0 is the no-effect control and ±100 the full control effect
How it was run: (§1)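 Cells exposed to compounds for 48 or 72 hr at 37 degrees Celsius. Viability read as ATP-coupled luminescence with CellTiter-Glo after 10 min at room temperature.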

HEK293 = assay: as above; conditions: Five cell lines viability, CellTiter-Glo ATP luminescence, 48-72 h; max response: stronger effect = lower value
How it was run: as §1

HaCat [1] = assay: as above; conditions: Five cell lines viability, CellTiter-Glo ATP luminescence, 48-72 h; max response: stronger effect = lower value
How it was run: as §1

KB-3-1 = assay: as above; conditions: Five cell lines viability, CellTiter-Glo ATP luminescence, 48-72 h; max response: stronger effect = lower value
How it was run: as §1

NIH3T3 [2] = assay: as above; conditions: Five cell lines viability, CellTiter-Glo ATP luminescence, 48-72 h; max response: stronger effect = lower value
How it was run: as §1

HACAT [3] = assay: qHTS assay to identify novel small-molecules to repurpose for Merkel cell carcinoma treatment (AID 1296009); conditions: MCC and control cell lines, CellTiter-Glo viability, 72 h; at 44.8 µM (top of the series) unless noted; further: nearly all actives have a fitted effect of over 60% in size
How it was run: (§2)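 Cells were treated for 72 hr at 37 degree celsius with compounds in 8- or 11-point dose response. Viability was read by CellTiter-Glo luminescence, normalized to no-cell (cytotoxicity) and DMSO controls.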

NIH3T3 [4] = assay: as above; conditions: MCC and control cell lines, CellTiter-Glo viability, 72 h; at 44.8 µM (top of the series) unless noted
How it was run: as §2

C33A = assay: Primary qHTS to identify gynecologic anti-cancer compounds using libraries of approved drugs and bioactive compounds (AID 1345084); conditions: Gynecologic cancer cell panel viability, ATPlite luminescence, 48 h; series mostly up to 57.5 µM; further: on the % scale 0 is the no-effect control and ±100 the full control effect; nearly all actives have a fitted effect of over 55% in size
How it was run: (§3)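 Cell viability after 48 h drug treatment, ATPlite luminescence readout; five doses.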

CAOV3 = assay: as above; conditions: Gynecologic cancer cell panel viability, ATPlite luminescence, 48 h; series mostly up to 57.5 µM
How it was run: as §3

CASKI = assay: as above; conditions: Gynecologic cancer cell panel viability, ATPlite luminescence, 48 h; series mostly up to 57.5 µM
How it was run: as §3

Es-2 = assay: as above; conditions: Gynecologic cancer cell panel viability, ATPlite luminescence, 48 h; series mostly up to 57.5 µM
How it was run: as §3

HeLa = assay: as above; conditions: Gynecologic cancer cell panel viability, ATPlite luminescence, 48 h; series mostly up to 57.5 µM
How it was run: as §3

Hek293T = assay: as above; conditions: Gynecologic cancer cell panel viability, ATPlite luminescence, 48 h, control line for the selectivity index; series mostly up to 57.5 µM
How it was run: as §3

JEG-3 = assay: as above; conditions: Gynecologic cancer cell panel viability, ATPlite luminescence, 48 h; series mostly up to 57.5 µM
How it was run: as §3

CCN1CCN(C(=O)N[C@@H](C(=O)N[C@@H]2C(=O)N3[C@@H]2SC(C)(C)[C@@H]3C(=O)O)c2ccccc2)C(=O)C1=O
inactive: max response (CRL-7250) -7% | max response (HEK293) -6.17% | outcome (HaCat [1]) | outcome (KB-3-1) | outcome (NIH3T3 [2]) | outcome (HACAT [3]) | outcome (NIH3T3 [4]) | Potency (C33A) | Potency (CAOV3) | outcome (CASKI) | Potency (Es-2) | Potency (HeLa) | Potency (Hek293T) | Potency (JEG-3)

C=C1CCC2C(C)(C)CC(=O)CC2(C)C1CCC(C)CCO (stereo not drawn)
inactive: max response (CRL-7250) -5.3% | max response (HEK293) 1.61% | outcome (HaCat [1]) | max response (KB-3-1) 0.95% | outcome (NIH3T3 [2]) | outcome (HACAT [3]) | outcome (NIH3T3 [4]) | Potency (C33A) | Potency (CAOV3) | outcome (CASKI) | Potency (Es-2) | Potency (HeLa) | Potency (Hek293T) | Potency (JEG-3)

CC1CCC2(C(=O)O)CCC3(C)C(=CCC4C5(C)CCC(O)C(C)(C(=O)O)C5CCC43C)C2C1(C)O (stereo not drawn)
inactive: max response (CRL-7250) -10.9% | max response (HEK293) -11.5% | outcome (HaCat [1]) | max response (KB-3-1) 3.72% | outcome (NIH3T3 [2]) | outcome (HACAT [3]) inactive [at 17.4 µM] | outcome (NIH3T3 [4]) inactive [at 17.4 µM] | Potency (C33A) | Potency (CAOV3) | outcome (CASKI) | Potency (Es-2) | Potency (HeLa) | Potency (Hek293T) | Potency (JEG-3)

O=C(O)/C=C/c1ccc(O[C@@H]2O[C@H](CO)[C@@H](O)[C@H](O)[C@H]2O)cc1
inactive: outcome (CRL-7250) | max response (HEK293) -0.219% | outcome (HaCat [1]) | outcome (KB-3-1) | outcome (NIH3T3 [2]) | outcome (HACAT [3]) | outcome (NIH3T3 [4]) | Potency (C33A) | Potency (CAOV3) | outcome (CASKI) | Potency (Es-2) | Potency (HeLa) | Potency (Hek293T) | Potency (JEG-3)

CC[C@H](NC(=O)c1c(O)c(-c2ccccc2)nc2ccccc12)c1ccccc1
inactive: outcome (CRL-7250) | max response (HEK293) -9.53% | outcome (HaCat [1]) | max response (KB-3-1) -1.35% | outcome (NIH3T3 [2]) | outcome (HACAT [3]) | outcome (NIH3T3 [4]) | Potency (C33A) | Potency (CAOV3) | outcome (CASKI) | Potency (Es-2) | Potency (HeLa) | Potency (Hek293T) | Potency (JEG-3)

CC(=O)OC1C(O)/C(C)=C\C2C(OC(=O)c3ccccc3)C(C)CC2(OC(C)=O)C(OC(C)=O)C(C)/C=C/C(C)(C)C1OC(C)=O (stereo not drawn)
inactive: max response (CRL-7250) -1.02% | max response (HEK293) -2.9% | outcome (HaCat [1]) | max response (KB-3-1) 7.33% | outcome (NIH3T3 [2]) | outcome (HACAT [3]) inactive [at 17.4 µM] | outcome (NIH3T3 [4]) inactive [at 17.4 µM] | Potency (C33A) | Potency (CAOV3) | outcome (CASKI) | Potency (Es-2) | Potency (HeLa) | Potency (Hek293T) | Potency (JEG-3)

COC1OC(OC)C(O)(CCC2(C)C(C)CCC3(C)C2CC(O)C(O)C32CO2)C1O (stereo not drawn)
inactive: max response (CRL-7250) -2.11% | max response (HEK293) 1.57% | outcome (HaCat [1]) | max response (KB-3-1) 5.15% | outcome (NIH3T3 [2]) | outcome (HACAT [3]) inactive [at 17.4 µM] | outcome (NIH3T3 [4]) inactive [at 17.4 µM] | Potency (C33A) | Potency (CAOV3) | outcome (CASKI) | Potency (Es-2) | Potency (HeLa) | Potency (Hek293T) | Potency (JEG-3)

C=C1CC/C=C(/CO)C(=O)C[C@@H]2[C@@H]1C[C@@]2(C)COC(C)=O
inactive: outcome (CRL-7250) | max response (HEK293) -4.3% | outcome (HaCat [1]) | max response (KB-3-1) 5.17% | outcome (NIH3T3 [2]) | outcome (HACAT [3]) | outcome (NIH3T3 [4]) | Potency (C33A) | Potency (CAOV3) | outcome (CASKI) | Potency (Es-2) | Potency (HeLa) | Potency (Hek293T) | Potency (JEG-3)

COc1ccc(N2CCN(CCCNC(=O)Cn3c(=O)c4cccn4c4c(C)ccnc43)CC2)cc1
inactive: max response (CRL-7250) -6.16% | max response (HEK293) -13.3% | outcome (HaCat [1]) | max response (KB-3-1) 6.93% | outcome (NIH3T3 [2]) | outcome (HACAT [3]) | outcome (NIH3T3 [4]) | Potency (C33A) | Potency (CAOV3) | outcome (CASKI) | Potency (Es-2) | Potency (HeLa) | Potency (Hek293T) | Potency (JEG-3)

CC(=O)O[C@@H]1[C@@H](O)[C@H](C)O[C@@H](O[C@H]2[C@@H]3C=CO[C@@H](O[C@@H]4O[C@H](CO)[C@@H](O)[C@H](O)[C@H]4OC(C)=O)[C@@H]3[C@@]3(CO)O[C@@H]23)[C@@H]1OC(=O)/C=C/c1ccc(O)cc1
inactive: max response (CRL-7250) 0.704% | max response (HEK293) 2.14% | outcome (HaCat [1]) | outcome (KB-3-1) | outcome (NIH3T3 [2]) | outcome (HACAT [3]) inactive [at 17.4 µM] | outcome (NIH3T3 [4]) inactive [at 17.4 µM] | Potency (C33A) | Potency (CAOV3) | outcome (CASKI) | Potency (Es-2) | Potency (HeLa) | Potency (Hek293T) | Potency (JEG-3)

CCC1OC(=O)C(C)CC(C)C(=O)/C(C)=C/C(C)C(=O)/C=C/C1(C)O (stereo not drawn)
inactive: outcome (CRL-7250) | max response (HEK293) -3.54% | outcome (HaCat [1]) | max response (KB-3-1) 8.38% | outcome (NIH3T3 [2]) | outcome (HACAT [3]) | outcome (NIH3T3 [4]) | Potency (C33A) | Potency (CAOV3) | outcome (CASKI) | Potency (Es-2) | Potency (HeLa) | Potency (Hek293T) | Potency (JEG-3)

CC1=C(CO)CC(C(C)C2CCC3C4CC=C5CC(OC6OC(COC7OC(CO)C(O)C(O)C7O)C(O)C(O)C6O)CC(O)C5(C)C4CCC23C)OC1=O (stereo not drawn)
inactive: outcome (CRL-7250) | max response (HEK293) -8.19% | outcome (HaCat [1]) | max response (KB-3-1) -0.551% | outcome (NIH3T3 [2]) | outcome (HACAT [3]) inactive [at 17.4 µM] | outcome (NIH3T3 [4]) inactive [at 17.4 µM] | Potency (C33A) | Potency (CAOV3) | outcome (CASKI) | Potency (Es-2) | Potency (HeLa) | Potency (Hek293T) | Potency (JEG-3)
